Inconclusive results are not listed. The source made the active and inactive calls. Calls follow the shape of the dose curve; as a rule, active = well fitted cell-killing curve with a large enough effect; inconclusive = small, poorly fitted or top-dose-only effect; inactive = flat fitted curve, though single readings scatter.
% is scaled to controls: 0 for no effect and ±100 for the full control effect.

The assay can be described thus: qHTS of pediatric cancer cell lines to identify multiple opportunities for drug repurposing: Primary screen for TC32 cells (AID 1347089). Also: nearly all actives have a fitted effect of over 60% in size. The settings on record: TC32 Ewing sarcoma viability, CellTiter-Glo luminescence, 48 h; series mostly up to 45.8 µM; activity change, negative = cytotoxic: at the top concentration. The source says: Drug repurposing or repositioning has been offered as a strategy for drug development in oncology programs. This approach has special potential for childhood cancers and other rare or orphan diseases, where the expected return on new drug development has been a disincentive to pharmaceuticals.
In this project we exploit the poly-pharmacology of drugs to discover new indications via phenotypic screening of a panel of 19 well-characterized cell lines derived from solid tumors seen in children and adolescents. The goal is to identify approved drugs with previously unrecognized anticancer properties that has the potential to reveal new mechanisms and biological processes involved in carcinogenesis or drug resistance. We employed a titration-based paradigm (quantitative high-throughput screening or qHTS), where all compounds were tested at multiple concentrations for their effect on cell viability. Concentration-response curves (CRCs) were derived directly from the primary screen, and both potency and efficacy values were used to identify compounds with robust bioactivity profiles. We screened the NIH Chemical Genomics Center (NCGC) Pharmaceutical Collection (NPC) and Mechanism Interrogation Plate (MIPE) small molecule collections of approved and investigational compounds against these cell lines; and measured metabolically active cells after 48 hours of compound treatment as a proxy for cell viability.
Assay Submitter: Nathalia J. Martinez, National Center for Advancing Translational Sciences, National Institutes of Health, Rockville, MD, USA; email: natalia.martinez@nih.gov
[1] Shen, M et al. Quantitative high-throughput phenotypic screening of pediatric cancer cell lines identifies multiple opportunities for drug repurposing. Oncotarget 2017 Dec 19;9(4):4758-4772. PMID 29435139.
The cells were obtained from University of North Carolina (UNC), Pediatric Preclinical Testing Program (PPT), and Coriell Institute (CI).
qHTS cell viability assay:
Cells were assayed in growth media at a density of 500-1,000 cells/well. Five microliters of cells were dispensed into 1,536-well, white, solid-bottom, TC-treated plates (Greiner Bio One) using a multidrop dispenser and incubated at 37 degrees C, 5% CO2, under a humidified atmosphere for 5 hours. Twenty-three nanoliters of compounds and controls (neutral control DMSO or positive control bortezomib at final concentration of 2.3 uM) were subsequently transferred by Kalypsys pintool. For primary screens, the MIPE collection was tested at 11-point dilutions (final concentrations range from 0.78 nM to 46 µM) and the NPC collection at 8-point dilutions (final concentrations range from 0.59 nM to 46 µM). Compounds tested in follow-up screens were assayed at 11-point dilutions. Cells were incubated for 48 hours, followed by addition of 3 uL of CellTiter-Glo (Promega). After a 15min incubation at room temperature, samples were analyzed for luminescence intensity using a ViewLux High-throughput CCD imager equipped with clear filters.
(qHTS replaces the single test concentration by a dilution series.)
With `CC(=O)N[C@@H](CC(C)C)C(=O)O`, the “activity change, negative = cytotoxic” value was 13.9% (inactive).
Turning to `C[C@@H]1O[C@@H](OC[C@H]2O[C@@H](Oc3c(-c4ccc(O)c(O)c4)oc4cc(O)cc(O)c4c3=O)[C@H](O)[C@@H](O)[C@@H]2O)[C@H](O)[C@H](O)[C@H]1O`, the “activity change, negative = cytotoxic” value is 0% (inactive).
For `NCc1ccc(S(N)(=O)=O)cc1`, the “activity change, negative = cytotoxic” value was 3.35% (inactive).
The figure for `CC1CC(OC(=O)c2ccccc2O)CC(C)(C)C1` (stereo not given) is -3.75% (inactive); for `NC(=O)NC1NC(=O)NC1=O` (stereo not given) it is 17.1% (inactive).
The figure for `Cc1[nH]c(C)c(Cl)c(=O)c1Cl` is 11.1% [at 16 µM] (inactive).
The figure for `Cn1c(=O)c2c(ncn2CCO)n(C)c1=O` is 2.52% (inactive).
Turning to `NCC1CCC(C(=O)Oc2ccc(CCC(=O)O)cc2)CC1` (stereo not given), the “activity change, negative = cytotoxic” value was 11.1% (inactive).
Take `COc1ccc(Cc2cnc(N)nc2N)cc1OC`: the “activity change, negative = cytotoxic” value is 8.23% (inactive).
In the case of `CC[N+](CC)(CC(=O)Nc1c(C)cccc1C)Cc1ccccc1` it was 4.2% (inactive); in that of `Cc1ccsc1/C=C/C1=NCCCN1C`, 3.72% (inactive); in that of `CCOC(=O)[C@H](CCc1ccccc1)N[C@@H](C)C(=O)N1CCC[C@H]1C(=O)O`, 11.6% (inactive).
In the case of `Nc1ccc(S(=O)(=O)c2ccc(N)cc2)cc1` it was 8.29% (inactive).
The figure for `CC(C(=O)O)c1ccc2c(c1)Cc1cccnc1O2` (stereo not given) is 9.32% (inactive); for `CC(=O)OC[C@H]1O[C@@](COC(C)=O)(O[C@H]2O[C@H](COC(C)=O)[C@@H](OC(C)=O)[C@H](OC(C)=O)[C@H]2OC(C)=O)[C@@H](OC(C)=O)[C@@H]1OC(C)=O` it is -1.05% (inactive); for `O=C(NCC(O)CO)c1c(I)c(C(=O)NCC(O)CO)c(I)c(N(CCO)C(=O)CO)c1I` (stereo not given) it is 5.15% (inactive).
As for `C=CCOc1ccccc1OCC(O)CNC(C)C` (stereo not given), the “activity change, negative = cytotoxic” value is 15% (inactive).
For the compound `Cc1cc(O)cc(C)c1Cl`, the “activity change, negative = cytotoxic” value was 10.4% (inactive).
In the case of `O=C(/C=C/c1ccccc1)OCc1ccccc1` it was 7.53% (inactive); in that of `Cc1ccsc1C(=CCCN1CCC[C@@H](C(=O)O)C1)c1sccc1C`, 15.5% (inactive); in that of `C[C@H]1COc2c(C3(N)CC3)c(F)cc3c(=O)c(C(=O)O)cn1c23`, 5.45% (inactive).
In the case of `Cc1cccc(Nc2ccccc2C(=O)O)c1C` it was 16.8% (inactive); in that of `C[N+](C)(C)CC(O)CC(=O)[O-]` (stereo not given), -7.56% (inactive); in that of `CC(C)=CCC/C(C)=C/CO`, 6.8% (inactive).
In the case of `CCCNC(C)(C)COC(=O)c1ccccc1` it was -1.39% (inactive); in that of `CC1(C)[C@@H](OC(=O)CCC(=O)O)CC[C@]2(C)[C@H]3C(=O)C=C4[C@@H]5C[C@@](C)(C(=O)O)CC[C@]5(C)CC[C@@]4(C)[C@]3(C)CC[C@@H]12`, 8.21% (inactive); in that of `O=C(O)c1ccccc1C(=O)Nc1ccc(S(=O)(=O)Nc2nccs2)cc1`, -5.01% (inactive).
As for `C[N+]1(C)CCCC(OC(=O)C(O)(c2ccccc2)c2ccccc2)C1` (stereo not given), the “activity change, negative = cytotoxic” value is -2.98% (inactive).
In the case of `COc1ccccc1OCC(O)CO` (stereo not given) it was 13.1% (inactive); in that of `COc1ccccc1Oc1c(NS(=O)(=O)c2ccc(C(C)(C)C)cc2)nc(-c2ncccn2)nc1OCCO`, 2.21% (inactive).
In the case of `CCCCCCCC(=O)OCC(O)CO` (stereo not given) it was 2.86% (inactive); in that of `CN(C/C=C/C#CC(C)(C)C)Cc1cccc2ccccc12`, 2.69% (inactive).
The figure for `Cn1c([N+](=O)[O-])cnc1COC(N)=O` is -1.44% (inactive); for `C/C(=C(\CCO)SS/C(CCO)=C(\C)N(C=O)Cc1cnc(C)nc1N)N(C=O)Cc1cnc(C)nc1N` it is 15.9% (inactive); for `O=C(O)[C@@H]1[C@H]2C[C@H]3c4[nH]c5ccccc5c4CCN3C[C@@H]2CC[C@@H]1O` it is 11% (inactive).
`Cc1cccc(C(=O)O)c1O`: the “activity change, negative = cytotoxic” value is 12.1% (inactive).
In the case of `COc1ccc(C(=O)NCc2ccc(OCCN(C)C)cc2)cc1OC` it was 4.58% (inactive); in that of `CCCCCCCCCCOc1cc2c(=O)c(C(=O)OCC)c[nH]c2cc1OCC`, 8.44% [at 4.81 µM] (inactive); in that of `CC(C)CCCC(C)CCCC(C)CCCCC(C)CCCC(C)CCCC(C)C` (stereo not given), 2.45% (inactive).
For `O=C(O)CCCc1ccccc1`, the “activity change, negative = cytotoxic” value is 2.98% (inactive).

(Values after PubChem BioAssay (NCATS).)
